# HT1080 IDH1KD tx = qHTS for induction of synthetic lethality in tumor cells producing 2HG: qHTS for the HT-1080-IDH1KD cell line; HT-1080 IDH1 knockdown viability, ATP luminescence, 48 h; Potency, µM (series often up to 46.1 µM), for the others: top-dose activity, negative = toxicity, usual class: cytotoxic; hit rate 2% among 360,000;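 further: potency means the concentration at half of the fitted maximal effect; 0% = DMSO wells and -100% = cell-free medium wells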
#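 IDH1KD HT-1080 cells, 750/well, RPMI + 5% FBS; compound pinned after 2 h settling; 48 h, 37 °C; CellTiter-Glo luminescence; % activity normalised to DMSO and no-cell wells; curves fitted, classed by r2 and efficacy.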
# DT40 TDP1 no CPT = qHTS for Inhibitors of human tyrosyl-DNA phosphodiesterase 1 (TDP1): qHTS in cells in absence of CPT. DT40 Tdp1-/- hTDP1 cells, no CPT, ATP luminescence, 48 h. Potency, µM (top dose mostly 46.2 µM), without a hit: at the top dose activity change, negative = growth inhibition, actives largely listed as inhibitors. hit rate 15% among 420,000. AID 686978, 2013; further: potency means the concentration at half of the fitted maximal effect; nearly all actives have a fitted effect of over 55% in size
#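 Readout: luminescence from CellTiter-Glo after 30 min in the dark at RT. Cells: DT40 Tdp1-/- with stable hTDP1, 400/well. Exposure: compounds alone, ≥48 hr, 37 °C.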
# HT1080NT lethal = qHTS for induction of synthetic lethality in tumor cells producing 2HG: qHTS for the HT-1080-NT fibrosarcoma cell line. HT-1080-NT fibrosarcoma viability, CellTiter-Glo ATP luminescence, 48 h. Potency, µM (doses to about 46.1 µM), inactives show at the highest dose activity, negative = less viability, hits mostly cytotoxic. hit rate 1.6% among 360,000. AID 686970, 2013;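 further: NT is the 2HG producing partner of a matched IDH1 knockdown line; potency means the concentration at half of the fitted maximal effect; 0% = DMSO-treated cells and -100% = media-only wells without cells; nearly all actives have a fitted effect of over 55% in size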
#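 Toxicity toward the 2HG-producing NT line was scored as %Activity, normalised to DMSO and no-cell wells, from CellTiter-Glo luminescence after 48 hours' treatment.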
# ELG1 repair inh = qHTS screen for small molecules that inhibit ELG1-dependent DNA repair in human embryonic kidney (HEK293T) cells expressing luciferase-tagged ELG1; AID 504467, 2011; HEK293T ELG1-luciferase reporter, luminescence, 16 h; DNA damage induced by 5-fluorouridine; Potency, µM (doses to about 46.1 µM), inactives show at the top dose activity change, negative = inhibition, usual class: inhibitors; hit rate 2.3% among 330,000; further: potency means the concentration at half of the fitted maximal effect; nearly all actives have a fitted effect of over 55% in size
#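 Quantitative HTS, concentration-response format. 2,000 cells/well co-treated with 5-fluorouridine and compound, 16 hr in 5% CO2 at 37 °C; ONE-Glo luminescence read after 30 min.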
# TDP1 cell CPT = qHTS for Inhibitors of human tyrosyl-DNA phosphodiesterase 1 (TDP1): qHTS in cells in presence of CPT. AID 686979, 2013. Potency, µM (top dose mostly 46.2 µM), inactives show top-dose activity change, negative = growth inhibition, most hits filed as inhibitors. hit rate 12% among 420,000. chicken DT40 Tdp1-/-;hTDP1 cells + 20 nM CPT, ATP luminescence, 48 h; further: potency means the concentration at half of the fitted maximal effect; nearly all actives have a fitted effect of over 55% in size
#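 Cell growth measured by CellTiter-Glo luminescence after a minimum 48 h, 37 C compound exposure with 20 nM CPT in Tdp1-knockout DT40 cells stably expressing hTDP1, seeded 400/well; qHTS titration format.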
# IL-1B inflam inh = qHTS for Inhibitors of Inflammasome Signaling: IL-1-beta AlphaLISA Primary Screen | activity change, % at 57.5 µM | hit rate 4.7% among 360,000 | THP-1 LPS/ATP IL-1B secretion, AlphaLISA, 16 h; active compounds read low; in the data active means activity change below about -50%; inconclusive means mostly about -30% to -49%
#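 THP-1 cells pretreated 1 hr with compounds (up to 57.5 uM final), then stimulated with LPS (250 ng/mL final) plus ATP (1.25 mM final); secreted IL-1B measured by AlphaLISA after 16 hr, decreased signal indicating inhibition.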
# Active calls of the source: *; ? = inconclusive; · = no result shown; [ ] = another dose, or the depositor's remark. Shown are actives, neighbours in structure and some others; about 19% of the full set was active somewhere. Unless noted, the call rests on the fitted dose curve; in most records, active means well fitted curve in the direction sought with a large enough effect; inconclusive means small, poorly fitted or top-dose-only effect, or another doubt; inactive means no such curve, though single readings can be large; an effect the other way counts as inactive or inconclusive. Unless noted, on the % scale 0 is the no-effect control and ±100 the full control effect.
SMILES,HT1080 IDH1KD tx,DT40 TDP1 no CPT,HT1080NT lethal,ELG1 repair inh,TDP1 cell CPT,IL-1B inflam inh
CCc1c(C2(O)CCCCC2)[nH]c2c(C(=O)OC)cc(Cl)cc12,?,?,?,?,?,29
CCOc1cc(/C=C2\SC(=N)N(c3nonc3N)C2=O)ccc1OCCN1CCOCC1,-14%,21µM*,0%,3%,13µM*,-29
COC(=O)c1ccc2nc(-c3ccc(Cl)cc3)c(Cc3cccc(Cl)c3)n2c1,0%,18µM*,-3%,·,?,29
Cc1ccc(C(C(=O)NCc2ccccc2)N(Cc2ccco2)C(=O)c2snc(C(N)=O)c2N)o1 (configuration not stated),-1%,15µM*,-3%,?,?,14
CCOc1ccccc1C1CC(c2ccc(F)cc2)Nc2nc(N)nn21 (configuration not stated),4%,?,6%,0%,1.2µM*,1
COc1cc(/C(C)=N/NC(=O)c2cccc(S(=O)(=O)N3CCCC3)c2)cc(OC)c1OC,7%,?,0%,1%,-19%,-11
COc1ccccc1N1CCN(C(=O)c2ccc(Nc3nc4ccccc4n4nnnc34)cc2)CC1,·,?,·,·,9.2µM*,·
c1cnc(N2CCN(Cc3ccc4c(c3)OCO4)CC2)nc1,12%,?,?,-5%,-20%,-7
Cc1ccc(C(=O)Nc2ccccc2Cl)cc1,-6%,?,-2%,?,?,3
c1ccc(CSc2nc3ccccc3[nH]2)cc1,-17%,?,2%,?,-7%,-1
CN(Cc1ccccc1)C(=O)CN1CCN(S(=O)(=O)c2ccc(Cl)c(Cl)c2)CC1,-2%,18µM*,4%[9.24 µM],-5%,?,-54*
COc1cc2c(cc1OC)-c1cc(OCCN3CCOCC3)nc(=O)n1CC2,-2%,?,-8%,3%,23µM*,20
COc1ccc2[nH]c3c(=O)n4c(nc3c2c1)SCC4,-19%,-24%,-17%,?,-20%,-10
Cc1ccc(-n2ncc(C(=O)N3CCN(Cc4ccccc4)CC3)c2C2CCN(C(=O)OC(C)(C)C)CC2)c(C)c1,·,13µM*,·,·,4.6µM*,·
O=S(O)CO,·,1%,·,·,14%,·
CCC(=O)N1CCc2cc(S(=O)(=O)NC(CC(C)C)C(=O)Nc3cc(C)ccc3OC)ccc21 (configuration not stated),·,?,·,·,18µM*,·
O=C(c1cc(COc2c(F)cccc2F)on1)N1CCN(C2CCCCC2)C(=O)C1,-9%,?,4%,3%,?,20
CN(Cc1ccc(F)cc1)S(=O)(=O)c1nnc(NC(=O)c2ccc(F)cc2)s1,·,15µM*,·,·,?,·
COc1cccc(C(O)c2nc(-c3ccc(F)c(Cl)c3)cs2)c1 (configuration not stated),?,?,?,·,16µM*,-24
O=c1cc(/N=C/c2coc3c(ccc4ccccc43)c2=O)[nH]c(=S)[nH]1,0%,?,1%,25%,?,26
C/C(CC(=O)Nc1ccc(N(C)C)cc1)=N\NC(=O)c1ccc([N+](=O)[O-])cc1,-16%,-7%,-24%,-20%,-17%,7
O=C(N/N=C/c1ccccc1F)c1ccccc1OCc1ccccc1,-2%,21µM*,-13%,?,?,21
Cc1ccc(NC(=O)COc2ncnc3sccc23)cc1S(=O)(=O)N(C)C,4%,-11%,12%,-16%,-15%,0
COc1cccc(OCCn2cc(/C=N/NC(=O)c3ccncc3)c3ccccc32)c1,?,?,-3%,?,?,-29
CC(=O)N1CCc2c(sc3c2c(=O)n(-c2ccccc2Cl)c(=O)n3C)C1,·,18%,·,·,12%,·
SMILES,HT1080 IDH1KD tx,DT40 TDP1 no CPT,HT1080NT lethal,ELG1 repair inh,TDP1 cell CPT,IL-1B inflam inh
CCOc1ccc(-n2c(C)c(C(C)=O)c3cc(OCC(N)=O)ccc32)cc1,16%,8%,14%,?,-1%,14
COc1ccc(NC(C)=O)c([N+](=O)[O-])c1[N+](=O)[O-],-9%,?,-8%,·,?,-69*
Cc1ccc(C(=O)Nc2cccc(O)c2)cc1S(=O)(=O)N1CCCCCC1,-20%,1.2µM*,-21%,?,29µM*,-57*
Nc1ncc(S(=O)(=O)NCc2cccc(Cl)c2)cn1,·,-21%,·,·,-23%,·
CN(Cc1ccc(Cl)c(Cl)c1)C(=O)C1CSC2(C)CCC(=O)N12 (configuration not stated),0%,15µM*,3%,0%,15µM*,-10
OCc1nc2nc(Cl)c(Cl)nc2[nH]1,11%,-1%,8%,0%,-1%,-1
NC(=S)NN=C1c2ccccc2-c2ccccc21,-7%,2.9µM*,-8%,?,5.2µM*,-15
Cc1ccc(NC(=S)NCC23C=CC(O2)C2C(=O)N(c4ccc(C)cc4)C(=O)C23)cc1 (configuration not stated),7%,?,0%,-15%,18µM*,5
COc1cccc(C=Nc2cc(C(C)C)c(O)cc2C)c1O,-18%,3.3µM*,-3%,·,4.1µM*,?
Cn1c2ccccc2c2ccc3c(c21)C(=O)C=CC3=O,23%,0.52µM*,13%,·,0.41µM*,?
COc1ccc(CCC(=O)Nc2nnc(C(F)(F)F)s2)cc1,4%,-1%,2%,9%,-4%,28
Cc1ccc(S(=O)(=O)N2CCCC2)cc1C(=O)Nc1ccc(-n2cnnn2)cc1,-1%,-29%,-1%,-9%,?,21
